PubChem BioAssay AID434994 (NMMLSC, 2010)
This is one part of the list.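 Rule for the calls: active = superoxide signal below 65% of the plate average of sample wells; inactive = the rest.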

Assay: superoxide lowering in aged yeast cells, confirmation, cherry picked compounds (AID 434994);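 note: cells aged with compound for 7 days at 30 degrees C before staining; 100% equals mean DHE fluorescence of all compound wells on the plate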
Conditions: S. cerevisiae aging, superoxide DHE fluorescence; at 10 µM; active compounds read low

Superoxide response (% of plate), inactive:
O=C(Nc1ccc(Br)cn1)c1ccc([N+](=O)[O-])cc1Cl 96.2%
NC(=S)Nc1c(Cl)cccc1Cl 109%
CCN(CC)C(=O)CSc1nnc(-c2cccc(OC)c2)o1 113%
O=C(CN1CCN(c2ccccn2)CC1)Nc1ccc(Br)cc1 111%
CCN(CC)c1ccc(NC(=O)CN2CCN(c3ccccn3)CC2)cc1 101%
COc1cccc(NC(=O)NCCN2CCCCC2)c1 101%
Cc1cc2oc(C(=O)Nc3c(C)n(C)n(-c4ccccc4)c3=O)c(C)c2cc1Cl 93.5%
O=C(CSc1ccc(-c2ccc(-n3cccn3)cc2)nn1)Nc1ccc([N+](=O)[O-])cc1 95.7%
CC(=O)C[C@@H](O)CC(=O)[C@H]1OC(=O)CCCCCCc2ccccc21 103%
CC(=O)NC1=NN(C(C)=O)C(C)(CCS(=O)(=O)c2ccc(Cl)c(Cl)c2)S1 (configuration not stated) 101%
COc1cc(NC(=O)CSc2ccc(-c3cccnc3)nn2)cc(OC)c1 123%
CC(C)NC(=O)/C(C#N)=C\c1ccc(N(C)C)c(Br)c1 88.1%
O=C(O)C1CCCN1S(=O)(=O)c1ccc(Br)cc1 (configuration not stated) 105%
COc1ccc(NC(C)=O)cc1NC(=O)CN1CCN(c2ccccn2)CC1 103%
Cc1ccc(NC(=O)Cn2nc(C)c3ccccc3c2=O)c(C)c1 114%
CC(=O)c1ccc2c(c1)c1ccccc1n2CC(C)C 107%
CC1CCCN(S(=O)(=O)c2ccc(C(=O)Nc3nnc(-c4ccncc4)o3)cc2)C1 (configuration not stated) 111%
Cc1ccc2cccc(S(=O)(=O)N3CCN(c4ccccc4F)CC3)c2n1 119%
O=C(Nc1ccccc1N1CCCC1)c1ccc2ccccc2c1 95.3%
COc1ccc(CCNC(=O)c2ccccc2-c2ccccc2C(=O)O)cc1OC 108%
O=C(CSCc1ccccc1)Nc1ccccc1 107%
CC(C)(C)NC(=O)COc1ccc(CNc2ccc3[nH]c(=O)[nH]c3c2)cc1 96.2%
